Compound activity deposited in PubChem by The Scripps Research Institute Molecular Screening Center.
Shown are actives, neighbours in structure and some others; about 1.8% of the full set was active somewhere.
Fam108B counter – Fam108B inhibition, counter-screen for RBBP9 inhibitors. AID 1947. recombinant Fam108B, FP-Rh probe fluorescence polarization. inhibition, % at 9.51 µM. actives 0.33% (n = 300,000);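 active = inhibition above the screen mean inhibition plus 3 SD, computed separately per campaign, cut at about 18% in these data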;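 also: inhibitors lower polarization as less probe binds the enzyme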
PAD4 FP inh – blocks human protein arginine deiminase 4 | Q9UM07 | recombinant PAD4, RCA probe fluorescence polarization | inhibition, % at 6.36 µM | actives 0.41% (n = 330,000) | AID 485272;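 active = percent inhibition above a cutoff equal to the mean of all tested compounds plus 3 SD, cut at about 15% in these data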;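 also: 0% = PAD4 with RCA probe and DMSO and 100% = probe without PAD4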
PME-1 primary – blocks human protein phosphatase methylesterase 1; Q9Y570; recombinant PME-1, FP-Rh probe fluorescence polarization; inhibition, % at 5.9 µM; actives 0.53% (n = 320,000);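 active = inhibition above the campaign mean of all compounds plus 3 SD, cut at about 26% in these data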;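 also: competitive labeling of PME-1 active site by serine hydrolase directed probe; 0% = PME-1 with DMSO and 100% = wells lacking PME-1 enzyme; inhibitors block probe labeling so polarization falls and inhibition rises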
Target sequence (Q9Y570 whole entry, looked up): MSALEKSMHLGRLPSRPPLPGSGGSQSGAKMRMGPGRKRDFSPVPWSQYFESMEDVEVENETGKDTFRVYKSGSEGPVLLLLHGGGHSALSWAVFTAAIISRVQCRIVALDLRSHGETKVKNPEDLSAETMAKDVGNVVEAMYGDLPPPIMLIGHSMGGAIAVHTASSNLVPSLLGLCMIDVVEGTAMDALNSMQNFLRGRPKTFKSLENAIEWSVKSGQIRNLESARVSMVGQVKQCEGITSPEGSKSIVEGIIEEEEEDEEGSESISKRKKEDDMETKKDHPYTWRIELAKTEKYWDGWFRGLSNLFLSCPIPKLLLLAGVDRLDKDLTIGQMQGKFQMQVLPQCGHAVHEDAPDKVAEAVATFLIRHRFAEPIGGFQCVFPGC
GSTO1 inh – blocks human GSTO1 in RBBP9 counter-screen; inhibition, % at 5.96 µM; recombinant GSTO1, activity-based probe fluorescence polarization; actives 1.1% (n = 300,000); P78417;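 active = inhibition above the campaign mean inhibition plus 3 SD, cut at about 35% in these data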;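 also: 0% = GSTO1-1 with DMSO and 100% = wells lacking GSTO1-1 enzyme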
Target sequence (P78417 whole entry, looked up): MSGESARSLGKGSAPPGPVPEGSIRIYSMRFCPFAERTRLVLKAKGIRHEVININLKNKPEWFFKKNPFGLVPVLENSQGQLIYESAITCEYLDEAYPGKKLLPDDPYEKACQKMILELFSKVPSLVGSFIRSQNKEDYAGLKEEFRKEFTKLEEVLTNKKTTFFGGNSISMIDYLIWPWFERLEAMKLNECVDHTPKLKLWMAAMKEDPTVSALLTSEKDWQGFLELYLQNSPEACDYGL
LYPLA2 inh – counter-screen for PME1 inhibitors: inhibitors of human LYPLA2. O95372. recombinant LYPLA2, FP-Rh probe fluorescence polarization. inhibition, % at 5.9 µM. actives 0.38% (n = 320,000);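 active = inhibition above the screen-wide mean plus 3 SD, limit set per campaign, cut at about 26% in these data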;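 also: 0% = LYPLA2 with DMSO and 100% = wells lacking LYPLA2 enzyme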
LYPLA1 inh – LYPLA1 (human) inhibition in PME1 counter-screen; O75608; recombinant LYPLA1, FP-Rh probe fluorescence polarization; inhibition, % at 5.9 µM; actives 0.16% (n = 320,000); AID 2174;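 active = inhibition above the mean of all tested compounds plus 3 SD, set per campaign, cut at about 14% in these data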;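 also: inhibitors block serine hydrolase probe labeling of LYPLA1 so polarization falls; 0% = enzyme with DMSO and 100% = wells lacking LYPLA1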
LYPLA2 conf – counter-screen for PME1 inhibitors: confirmation of human LYPLA2 inhibitors; shares compounds with LYPLA2 inh; recombinant LYPLA2, FP-Rh probe fluorescence polarization; inhibition, % at 5.9 µM; actives 72% (n = 1,100); AID 2232;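 active = mean inhibition across replicates above the hit cutoff set in the primary screen, cut at about 26% in these data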;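 also: blocked labeling of the enzyme by serine hydrolase FP-Rh probe lowers polarization; 0% = enzyme with DMSO and 100% = wells lacking LYPLA2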
LYPLA2 gel ABPP – LYPLA2 (human) inhibition, late stage results; shares compounds with LYPLA2 inh; rhLYPLA2 in mouse brain proteome, gel ABPP FP-Rh; inhibition, % at 20 µM; actives 30% (n = 150); AID 652029;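 active = inhibition of LYPLA2 enzyme probe labeling above about 50%, limit read from the data; inactive = inhibition below that limit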;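 also: loss of FP-Rh probe labeling of the LYPLA2 gel band measured as band density; 0% = DMSO only control band and 100% = blank gel background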
Active calls of the source: *; nt = no result given.

SMILES	Fam108B counter	PAD4 FP inh	PME-1 primary	GSTO1 inh	LYPLA2 inh	LYPLA1 inh	LYPLA2 conf	others
O=C(N/N=C/c1c(O)ccc2ccccc12)c1cccnc1	4.8	-11.2	10.1	15.2	-2.3	-4.8	nt
O=C1CCCCC1Sc1nnc(-c2ccc3c(c2)OCO3)o1 (centres undefined)	0.3	7.7	-3.1	5.1	8.0	2.2	nt
O=C(Nc1ccc(Cl)cc1)Nn1cnc2ccccc2c1=O	0.2	-2.3	-5.6	4.4	30.2*	-5.2	34.1*
O=C(c1cc(-c2ccc(F)cc2)no1)N1CCN(Cc2ccc3c(c2)OCO3)CC1	1.0	2.2	0.4	5.1	32.8*	1.4	34.6*
COc1cccc(NC(=O)CN2C(=O)COc3ccc(S(=O)(=O)N4CCOCC4)cc32)c1	1.3	-4.6	-6.0	0.8	37.9*	-1.0	35.2*
CCOc1ccc(-n2c(=S)sc3c(=O)n(-c4ccccc4)c(SC)nc32)cc1	0.3	4.3	-5.7	3.9	55.9*	-3.6	-2.0
CCCOc1ccc(C(=O)NNC(=S)NC(=O)c2ccccc2[N+](=O)[O-])cc1	-4.8	-0.2	-4.9	15.3	26.9*	-1.1	29.0*
Cc1ncc([N+](=O)[O-])n1CC(=O)Nc1ccc2c(c1)OCO2	-5.7	-6.1	-1.9	3.0	25.9*	-1.6	24.9
Cc1ccnc(NC(=O)c2cnc(Cl)c(Cl)c2)c1	-0.5	2.7	-3.9	6.7	-2.6	-1.6	nt
O=[N+]([O-])c1ccc(Oc2cccc(Br)c2)c2ccncc12	6.4	-5.5	10.3	20.4	80.6*	11.2	79.0*	LYPLA2 gel ABPP=57.0*
O=C(CN1CCc2ccccc2C1)Nc1ccccc1F	-6.5	4.1	-4.9	9.8	2.2	-3.0	nt
NC(=O)c1cc([N+](=O)[O-])ccc1NCc1cccc([N+](=O)[O-])c1	-0.1	-1.3	6.0	-0.8	29.4*	4.3	28.8*
N#Cc1cc([N+](=O)[O-])ccc1N1CCN(c2ccccc2O)CC1	2.7	-1.9	5.4	7.5	15.1	1.2	nt
O=C(CN1C(=O)COc2ccc(S(=O)(=O)N3CCOCC3)cc21)Nc1cccc(Cl)c1	1.9	-0.2	-2.0	-0.1	33.0*	-7.0	45.8*
Nc1nn(-c2ccccc2)c(N)c1N=Nc1ccccc1F	4.2	-1.3	6.9	-2.1	-1.6	1.4	nt
Cc1cccc(Cn2c(N3CCN(C)CC3)nc3c2c(=O)n(C)c(=O)n3C)c1	10.0	-3.2	-0.1	3.1	0.3	0.3	nt
CC(=O)c1ccc(N2CCN(C(=O)CCCn3c(=O)[nH]c4ccsc4c3=O)CC2)cc1	-2.5	3.0	-4.6	0.7	51.3*	8.0	56.4*	LYPLA2 gel ABPP=16.0
COC(=O)c1ccc(NC(=O)Cn2c([N+](=O)[O-])cnc2C)cc1	-1.6	-3.5	-0.5	11.8	3.7	1.0	nt
COc1ccc(N2CCN(C(=O)CCC(=O)N3Cc4ccccc4Oc4ncccc43)CC2)cc1	-5.2	-4.2	-4.8	0.8	18.7	-1.6	nt
O=C1CC(c2ccc(Cl)cc2)CC(O)=C1C=NCc1ccc(Cl)c(Cl)c1 (centres undefined)	4.9	-4.1	-1.6	1.6	26.7*	2.1	57.9*	LYPLA2 gel ABPP=37.0
O=C(COC(=O)COc1ccc(Br)cc1)NC1CCCC1	nt	1.0	nt	nt	nt	nt	nt
CC1CCCCC12NC(=O)N(CC(=O)Nc1ccc3[nH]c(=O)[nH]c3c1)C2=O (centres undefined)	-2.4	-4.8	-1.9	-9.1	1.8	-0.7	nt
CC1CCCCN1C(=O)COC(=O)C1CCN(S(=O)(=O)c2ccc3c(c2)OCCO3)CC1 (centres undefined)	1.2	-4.3	4.9	14.8	-0.6	1.4	nt
Cc1ccccc1S(=O)(=O)Cc1ccc(C(=O)NC2CCCCC2)o1	0.2	4.6	-0.6	0.2	-6.2	2.1	nt
CC(NCc1ccc(OCc2ccc(Cl)cc2)cc1)C(O)c1ccccc1 (centres undefined)	3.0	0.1	-7.7	-0.6	39.0*	1.5	38.1*
SMILES	Fam108B counter	PAD4 FP inh	PME-1 primary	GSTO1 inh	LYPLA2 inh	LYPLA1 inh	LYPLA2 conf	others
Cc1ccc(NC(=O)CN2C(=O)S/C(=C\c3cc(C)n(-c4ccc(C(=O)O)cc4)c3C)C2=O)cc1	2.8	-0.7	1.3	-2.6	41.7*	-5.0	43.1*
CCOC(=O)C1(C)C=C(Nc2ccc(C)cc2)C(=O)N1c1ccc(C)cc1 (centres undefined)	2.6	-4.6	5.0	-0.8	26.8*	0.5	-1.9
CCCCCCCCCCCCN1[C@@H](CC(=O)O)c2cc(F)ccc2S1(=O)=O	1.0	0.2	1.7	17.5	58.2*	9.9	58.4*	LYPLA2 gel ABPP=35.0
O=C(O)c1cc(NN=Nc2cccc([N+](=O)[O-])c2)cc([N+](=O)[O-])c1	4.2	-1.0	9.4	-3.6	27.7*	9.6	28.0*
O=C(CC1SC(N2CCCC2)=NC1=O)Nc1ccc(C(=O)N2CCN(c3cccc(Cl)c3)CC2)cc1 (centres undefined)	0.3	-2.8	-1.7	8.7	30.1*	-0.5	62.3*	LYPLA2 gel ABPP=38.0
COCCN(C(=O)CCC(=O)Nc1cc(C)on1)C(C(=O)NC1CCCC1)c1ccccc1C (centres undefined)	-1.5	-2.5	-0.1	-6.0	2.1	1.2	nt
CS(=O)(=O)Nc1ccc(N2CCN(c3ccc(C(F)(F)F)cn3)CC2)nc1	2.5	-1.7	2.3	-2.1	84.1*	8.5	82.6*	LYPLA2 gel ABPP=72.0*
CCOc1cc(CNc2ccc(S(N)(=O)=O)cc2)cc(Cl)c1OC	3.8	-4.0	1.4	-2.4	7.5	3.8	nt
C(=N\Nc1nc2ccccc2s1)/c1cccs1	9.4	1.8	21.9	-0.2	4.2	0.6	nt
O=C(NCCCN1CCCC1=O)c1ccc(NS(=O)(=O)c2cccc([N+](=O)[O-])c2)cc1	-0.8	-0.2	-4.2	12.2	3.0	2.2	nt
CCOC(=O)c1c2ccc(OCC(=O)N/N=C/c3ccc(C)cc3)cc2n2ccccc12	7.3	-2.4	-4.7	15.1	2.5	1.1	nt
O=C(OCCN=C1NS(=O)(=O)c2ccccc21)c1ccccc1F	-2.6	-7.7	1.1	-6.0	0.2	-0.7	nt
COCC(=O)N/N=C\c1ccccc1OC/C=C/c1ccccc1	1.5	-0.7	0.7	7.2	49.6*	1.7	42.4*
O=C(CN1C(=O)c2ccccc2C1=O)c1ccccc1	-5.1	-7.3	2.8	10.1	6.4	0.0	nt
CC12CCC(=O)N1C(C(=O)N1CCN(c3ccc([N+](=O)[O-])cc3)CC1)CS2 (centres undefined)	nt	-1.9	nt	nt	nt	nt	nt
O=C(COc1cccnc1[N+](=O)[O-])NCCc1ccccc1	-2.5	4.7	-6.3	10.1	3.2	4.5	nt
COc1ccc(CCNC(=O)c2ccc(NC(=O)CC3SC(N4CCCC4)=NC3=O)cc2)cc1 (centres undefined)	4.9	2.9	-4.1	-2.3	52.0*	-0.3	57.8*	LYPLA2 gel ABPP=25.0
COc1ccc(N2CCN(C(=O)c3ccc(Br)cc3)CC2)c([N+](=O)[O-])c1	-0.8	-3.4	3.4	6.3	47.6*	3.1	55.5*	LYPLA2 gel ABPP=20.0
